SMARCA2 act: activators of SMARCA2 function; AID 652017; activation, % at 9.1 µM; MG213 cells, MMTV-luciferase reporter, dexamethasone, overnight; hit rate 1% among 370,000; in the data active = activation above about 7.8%;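 note: 0% = vehicle wells and 100% = reference activator wells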
DAX1 inh-1: inhibitors of human orphan nuclear receptor DAX1 (NR0B1); P51843; HEK293 Gal4-DAX1 luciferase reporter, luminescence; hit rate 0.99% among 340,000; inhibition, % at 6.75 µM; AID 504766;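 active = inhibition above the mean over all tested compounds plus 3 SD, cut at about 4.2% in these data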;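 note: 0% = DAX1-transfected cells with DMSO and 100% = empty-vector control cells with DMSO; inhibition shows as a rise in luminescence from relieved DAX1 repression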
Target sequence (P51843 207-470 limits assumed): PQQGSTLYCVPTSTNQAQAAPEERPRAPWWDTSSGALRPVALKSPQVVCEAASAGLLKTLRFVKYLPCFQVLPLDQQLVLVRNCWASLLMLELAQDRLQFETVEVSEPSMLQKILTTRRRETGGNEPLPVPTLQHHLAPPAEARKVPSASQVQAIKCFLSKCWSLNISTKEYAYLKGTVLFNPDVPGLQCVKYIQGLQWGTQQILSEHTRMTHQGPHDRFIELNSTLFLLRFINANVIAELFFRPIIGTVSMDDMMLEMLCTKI
hgDAF12 agonist: agonists of H. glycines DAF-12 nuclear receptor. hit rate 1.8% among 370,000. activation, % at 6.8 µM. HEK293 GAL4-hgDAF12 UAS-luciferase reporter, agonist luminescence; normalized to butyrate control. AID 687014;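 active = activation above a cutoff set at the mean of all screened compounds plus 3 SD, cut at about 10% in these data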;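 note: 0% = DMSO wells and 100% = sodium butyrate wells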
DAX1 inh-2: blocks DAX1 repression of SF-1 activated StAR promoter. HEK293T StAR-luciferase reporter, SF-1/DAX-1 repression relief. inhibition, % at 6.8 µM. hit rate 1.1% among 370,000. AID 652010;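 active = inhibition above the mean over all tested compounds plus 3 SD, cut at about 3.6% in these data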;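 note: 0% = DAX-1 cells with DMSO and 100% = cells lacking DAX-1 with DMSO; higher inhibition means more luminescence from relief of DAX-1 repression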
ssDAF12 agonist: activates DAF-12 receptor from parasite S. stercoralis | HEK293 ssDAF-12/GRIP1 lit1-tk-luc reporter, luminescence; % of 3 µM dafachronic acid response | hit rate 1% among 370,000 | AID 652126 | activation, % at 6.8 µM;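 active = activation above the mean over all tested compounds plus 3 SD, cut at about 0.9% in these data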;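 note: 0% = DMSO-only wells and 100% = 3 µM delta7-dafachronic acid wells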
hcDAF-12 act: activators of H. contortus DAF-12 nuclear receptor; HEK293 hcDAF-12 lit1-tk-luc reporter, luminescence; 0% DMSO, 100% Δ7-dafachronic acid; activation, % at 6.8 µM; hit rate 1.4% among 370,000; AID 652067;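 active = activation above the mean of all tested compounds plus 3 SD, cut at about 5.5% in these data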;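 note: 100% = response to 3 µM Δ7-dafachronic acid high control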
LXRb hcDAF ctr: LXR-beta agonism as hcDAF-12 counter-screen | AID 743027 | activation, % at 6.8 µM | 3,400 tested, under 10 active | HEK293 Gal4-LXR tk-luc reporter, luminescence, 24 h; normalized: DMSO 0%, positive control 100% | shares compounds with hcDAF-12 act;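 active = mean percent activation of the reporter above a cutoff set as the average over tested compounds plus their standard deviation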
hcDAF12 ag: confirmation of H. contortus DAF-12 agonists; hit rate 61% among 3,400; activation, % at 6.8 µM; HEK293 hcDAF-12 lit1-tk-luc reporter, luminescence; % of Δ7-dafachronic acid response; shares compounds with hcDAF-12 act; AID 743032;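 active = mean activation across triplicate tests above the threshold derived from the earlier primary screen, cut at about 5.5% in these data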;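 note: 0% = DMSO only wells and 100% = 3 µM Δ7-dafachronic acid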
An asterisk follows results filed as active; nt = no result given. An excerpt weighted towards active compounds, which were near 4.8% of everything screened.

SMILES	SMARCA2 act	DAX1 inh-1	hgDAF12 agonist	DAX1 inh-2	ssDAF12 agonist	hcDAF-12 act	LXRb hcDAF ctr	hcDAF12 ag
COC(=O)c1cc2c(c3c4cc(C)ccc4n(S(=O)(=O)c4ccc(C)cc4)c13)C(=O)N(Cc1ccc(C(F)(F)F)cc1)C2	-1	nt	2	0	-1	2	nt	nt
CCc1noc(C)c1C(=O)Nc1nc2c(F)cc(F)cc2s1	1	0	2	0	0	11*	0	4
Cn1c(=N)n(CC(=O)c2ccccc2)c2ccccc21	1	nt	11*	3	2.5*	18*	2	25*
Cc1cc(C)nc(NC(=O)CSc2nc3ccccc3s2)n1	6	1	10	3	2.1*	7.7*	1	9.3*
Cc1ccc(-c2nc3c4ccccc4ccn3c2CN2CCCCC2)cc1	-2	3	2	0	0	6.7*	0	6
OC(c1ccccc1)(c1ccccc1)C1CCN(CCCOc2cccc(F)c2)CC1	-5	nt	3	0	-1	1	nt	nt
CC(C)C(=O)N=c1sc2cc(F)cc(F)c2n1C	-1	0	-2	0	-1	1	nt	nt
O=C(O)CCCCN1C(=O)C=CC1=O	2	nt	0	0	-1	-2	nt	nt
CC/C(=N\NC(=O)C1CCCC1)c1cccc(Br)c1	1	2	7	2	1.8*	6.8*	0	3
CC(C)C[C@H]1COc2cc(Br)ccc2S(=O)(=O)N1Cc1cn(CCC2OCCCO2)nn1	0	nt	-2	1	-1	-3	nt	nt
Nn1c(SCC(=O)Nc2ccccc2-c2ccccc2)nnc1-c1n[nH]c2c1CCC2	0	nt	-3	0	-1	-3	nt	nt
CCC(C)Nc1nc(-c2c[nH]c3ccccc23)cs1 (stereo unspecified)	-1	1	7	0	1	8.8*	0	5
C/C(=N\NC(=O)COc1ccc([N+](=O)[O-])cc1)c1ccco1	-1	1	-1	-1	-1	-2	nt	nt
Cc1nnc(N/N=C\c2ccc(-c3ccccc3[N+](=O)[O-])o2)n1N	-2	1	-6	-2	-1	4	nt	nt
CC(C)(C)C(=O)OC12CCCN(C1)/C(=C/c1ccncc1)C2 (stereo unspecified)	-2	nt	3	-2	-2	-3	nt	nt
CC1CCCN(CCCNC(=O)c2cn(C)c3ccc(S(=O)(=O)N(C)C4CCCCC4)cc3c2=O)C1 (stereo unspecified)	-1	0	0	1	-1	-2	nt	nt
c1ccc(-c2nc3c(ccc4ccccc43)[nH]2)nc1	7	1	12*	1	1	8.9*	0	8.1*
Cc1cccc2sc(NS(=O)(=O)c3ccccc3)nc12	1	1	0	0	0	12*	0	2
Cc1c(C(=N)C(C#N)C#N)c(=N)oc2c1ccc1ccccc12	1	0	3	0	1	8.2*	0	8.1*
Cc1cccc2nc(-c3ccccc3)c(-c3ccc(CN4CCC5(CC4)CNc4ccccc45)cc3)nc12	2	nt	3	0	0	0	nt	nt
CN(C)c1cc2c3ccccc3n(C)c2cc1N	-1	2	4	0	0	7.6*	0	4
Oc1ccccc1C1NN=C(c2ccccc2)S1 (stereo unspecified)	5	3	16*	4.1*	4.2*	20*	2	16*
Nc1c(C(=O)Nc2ccccc2)sc2ncc([N+](=O)[O-])cc12	4	nt	3	0	-1	-1	nt	nt
COc1ccc(OC)c(NC(=O)c2cccc(S(=O)(=O)N(Cc3ccccc3)c3ccccc3OC)c2)c1	-3	-1	3	0	0	2	nt	nt
CCCCn1c(N)c(N(CC(C)C)C(=O)c2cc(C)nc3ccccc23)c(=O)[nH]c1=O	-2	-1	1	-1	-1	-1	nt	nt
SMILES	SMARCA2 act	DAX1 inh-1	hgDAF12 agonist	DAX1 inh-2	ssDAF12 agonist	hcDAF-12 act	LXRb hcDAF ctr	hcDAF12 ag
O=C(c1ccccc1OCc1ccccc1)N(Cc1ccccn1)CC1CCCO1 (stereo unspecified)	-4	nt	2	0	-1	-1	nt	nt
Cc1ccc(NC(=O)[C@H]2CC(=O)O[C@@H]2c2ccccc2)cc1C	-4	nt	3	0	0	2	nt	nt
COc1ccc(NC(=O)Nc2nc3ccccc3s2)cc1	5	2	11*	2	1	7.1*	1	2
CCN(CC)C(=O)N1CCc2ccccc21	1	0	0	-1	0	6.7*	0	3
CCOC(=O)c1ccc2c(c1)nc(-c1ccccn1)n2CC	7	2	8	2	0.9*	7.6*	1	8.7*
O=[N+]([O-])c1ccc(/C=C/c2ccc3cccc([N+](=O)[O-])c3n2)cc1	0	1	5	-1	-1	-1	nt	nt
c1ccc(-c2nc(-c3cccs3)[nH]c2-c2ccccc2)cc1	-1	0	-2	-1	-1	-1	nt	nt
Cn1cc(C2CC(c3ccccc3)=NN2C(=O)c2ccccc2)c2ccccc21 (stereo unspecified)	3	2	6	2	0	7.9*	0	4
C/C(=N\N=C(/N)c1nonc1N)c1ccc2c(c1)OCO2	5	1	11*	4	0	7.1*	2	5
CC1Cn2c(nnc2-c2ccc(F)cc2)S1 (stereo unspecified)	-1	1	0	2	1.0*	6.9*	0	2
CCOc1ccc(NC(=O)CSc2nc3c([nH]c4ccccc43)c(=O)n2C)cc1	-2	1	0	1	0	9.8*	0	6.2*
CCOC(=O)C(Cc1ccccc1)CP(=O)(OC)[C@@H](C)NC(=O)OCc1ccccc1 (stereo partly specified)	-1	nt	-2	-1	0	-2	nt	nt
CC1=NN(c2ccccc2)C(=O)/C1=C/c1ccc[nH]1	1	0	9	1	1.1*	7.6*	0	8.8*
Cc1cccc(NC(=O)Nc2ccc(Br)cc2)n1	1	4	6	0	1.3*	7.6*	1	6.2*
O=C(COC(=O)c1cccc(Cl)c1Cl)NCCN1C(=O)CSC1=O	-4	0	1	0	1	9.0*	0	1
O=C(Cn1sc2ccccc2c1=O)NC12CC3CC(CC(C3)C1)C2	nt	1	nt	nt	nt	nt	nt	nt
CC(COc1ccc(F)cc1)CN1CCC(C(O)(c2ccccc2)c2ccccc2)CC1 (stereo unspecified)	-7	nt	-1	-1	-1	-3	nt	nt
O=C(NCc1ccc(C(=O)NC2CCCC2)cc1)c1cccc(Br)c1	4	nt	-2	0	0	-2	nt	nt
